PubChem BioAssay AID1159580 (chemical genetic matrix, 2015)
“And” between values parts separate entries of the source, which are not always exact repeats. Equal entries are not always repeated. The campaign covered roughly 5,500 compounds. About 2,000 (36%) were called active. Another 18% or so got no clear call; they are omitted. Cut-off read from the data, not from the text of the source: active = normalized growth mostly below about 0.91 (no sharp cut-off); inconclusive = no clear call, values can overlap the other calls; inactive = mostly above about 0.92. The list shows a part of the results.

Test: chemical genetic growth profiling, strain panel (AID 1159580);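 note: tested at 20 µM; growth read once vehicle control cultures reached saturation at 30 °C; 1 = growth at the plate median or of vehicle wells; lower values mean less growth of the strain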
Conditions: S. cerevisiae deletion strains, growth OD

Measured: normalized growth

CC(C)N(CCC(C(N)=O)(c1ccccc1)c1ccccn1)C(C)C (stereo unspecified)
active: locus YAL021C, strain ccr4, active compounds read low 0.0708 | locus YAL026C, strain drs2, active compounds read low 0.0629 | locus YAL030W, strain snc1, active compounds read low 0.233 | locus YBL061C, strain skt5, active compounds read low 0.15 | locus YBR009C, strain hhf1, active compounds read low 0.103 | locus YBR023C, strain chs3, active compounds read low 0.171 | locus YBR171W, strain sec66, active compounds read low 0.0831 | locus YBR231C, strain swc5, active compounds read low 0.0926 | locus YBR279W, strain paf1, active compounds read low 0.0794 | locus YCL011C, strain gbp2, active compounds read low 0.062 | locus YCL016C, strain dcc1, active compounds read low 0.251 | locus YCL061C, strain MRC1, active compounds read low 0.0703 | locus YCL069W, strain vba3, active compounds read low 0.0939 | locus YCR088W, strain abp1, active compounds read low 0.0673 | locus YDL040C, strain nat1, active compounds read low 0.471 | locus YDR001C, strain nth1, active compounds read low 0.0635 | locus YDR069C, strain doa4, active compounds read low 0.0647 | locus YDR137W, strain rgp1, active compounds read low 0.0968 | locus YDR159W, strain sac3, active compounds read low 0.388 | locus YDR195W, strain ref2 0.12 | locus YDR297W, strain sur2, active compounds read low 0.0705 | locus YDR334W, strain swr1, active compounds read low 0.0666 | locus YDR335W, strain msn5, active compounds read low 0.0613 | locus YDR392W, strain spt3, active compounds read low 0.112 | locus YEL003W, strain gim4, active compounds read low 0.0565 | locus YEL037C, strain rad23, active compounds read low 0.0584 | locus YEL061C, strain CIN8 (second series), active compounds read low 0.0634 | locus YER015W, strain faa2, active compounds read low 0.0627 | locus YER016W, strain bim1, active compounds read low 0.0943 | locus YER111C, strain swi4, active compounds read low 0.082 | locus YER155C, strain BEM2 (second series), active compounds read low 0.1 | locus YFR010W, strain ubp6, active compounds read low 0.0698 | locus YGL167C, strain pmr1, active compounds read low 0.563 | locus YGL173C, strain kem1, active compounds read low 0.114 | locus YGL227W, strain vid30, active compounds read low 0.0631 | locus YGL240W, strain doc1, active compounds read low 0.129 | locus YGL253W, strain hxk2, active compounds read low 0.0581 | locus YHR013C, strain ard1, active compounds read low 0.114 | locus YHR027C, strain rpn1, active compounds read low 0.0639 | locus YHR142W, strain chs7, active compounds read low 0.0788 | locus YJL092W, strain hpr5, active compounds read low 0.0644 | locus YJL095W, strain BCK1 (second series), active compounds read low 0.17 | locus YJL115W, strain asf1, active compounds read low 0.0925 | locus YJL129C, strain trk1, active compounds read low 0.0869 | locus YJL154C, strain vps35, active compounds read low 0.0659 | locus YJL164C, strain tpk1, active compounds read low 0.13 | locus YJL166W, strain qcr8, active compounds read low 0.0729 | locus YJL187C, strain SWE1, active compounds read low 0.468 | locus YKL160W, strain elf1, active compounds read low 0.139 | locus YKR026C, strain gcn3, active compounds read low 0.441 | locus YKR091W, strain srl3, active compounds read low 0.559 | locus YLL001W, strain dnm1, active compounds read low 0.0623 | locus YLL026W, active compounds read low 0.0653 | locus YLL041C, strain sdh2, active compounds read low 0.411 | locus YLR027C, strain aat2, active compounds read low 0.0601 | locus YLR221C, strain rsa3, active compounds read low 0.0673 | locus YLR258W, strain gsy2, active compounds read low 0.0927 | locus YLR262C, strain YPT6 (second series), active compounds read low 0.0974 | locus YLR320W, strain mms22, active compounds read low 0.104 | locus YLR342W, strain FKS1, active compounds read low 0.0913 | locus YLR357W, strain rsc2, active compounds read low 0.133 | locus YLR370C, strain arc18, active compounds read low 0.0613 | locus YLR384C, strain iki3, active compounds read low 0.0647 | locus YML120C, strain ndi1, active compounds read low 0.0595 | locus YMR058W, strain fet3, active compounds read low 0.0623 | locus YMR125W, strain sto1, active compounds read low 0.309 | locus YMR129W, active compounds read low 0.0614 | locus YMR205C, strain PFK2, active compounds read low 0.193 | locus YMR231W, strain pep5, active compounds read low 0.095 | locus YNL071W, strain lat1, active compounds read low 0.0658 | locus YNL209W, strain ssb2, active compounds read low 0.0612 | locus YNL248C, strain rpa49, active compounds read low 0.0783 | locus YNL322C, strain KRE1 (second series), active compounds read low 0.0713 | locus YNR049C, strain mso1, active compounds read low 0.0601 | locus YOR001W, strain rrp6, active compounds read low 0.0692 | locus YOR070C, strain gyp1, active compounds read low 0.0654 | locus YOR080W, strain dia2, active compounds read low 0.0699 | locus YOR083W, strain WHI5, active compounds read low 0.227 | locus YOR106W, strain vam3, active compounds read low 0.0676 | locus YOR265W, strain rbl2, active compounds read low 0.0664 | locus YOR270C, strain vph1, active compounds read low 0.0928 | locus YOR290C, strain snf2, active compounds read low 0.0671 | locus YPL051W, strain arl3, active compounds read low 0.0788 | locus YPL078C, strain atp4, active compounds read low 0.0695 | locus YPL106C, strain sse1, active compounds read low 0.117 | locus YPL240C, strain hsp82, active compounds read low 0.278
inactive: locus YAL013W, strain DEP1, active compounds read low 0.959 | locus YAL040C, strain CLN3, active compounds read low 0.969 and 1.02 | locus YBR021W, strain FUR4, active compounds read low 0.984 | locus YBR229C, strain ROT2, active compounds read low 0.998 | locus YCL029C, strain bik1, active compounds read low 0.963 | locus YCL061C, strain MRC1 (second series), active compounds read low 0.993 and 1.01 | locus YDL005C, strain med2, active compounds read low 0.937 | locus YDL035C, strain GPR1, active compounds read low 1.04 | locus YDL074C, strain BRE1, active compounds read low 0.976 | locus YDL101C, strain DUN1, active compounds read low 0.988 | locus YDL185W, strain tfp1, active compounds read low 0.971 | locus YDL192W, strain arf1, active compounds read low 0.995 | locus YDR101C, strain arx1, active compounds read low 0.983 | locus YDR150W, strain NUM1, active compounds read low 0.989 and 1 and 1.01 | locus YDR162C, strain NBP2, active compounds read low 1.01 | locus YDR318W, strain mcm21, active compounds read low 0.998 | locus YDR363W, strain ESC2, active compounds read low 0.982 and 0.999 | locus YDR388W, active compounds read low 0.99 | locus YDR502C, strain sam2, active compounds read low 0.992 | locus YEL061C, strain CIN8, active compounds read low 0.996 | locus YER002W, strain NOP16, active compounds read low 0.995 and 1 | locus YER110C, active compounds read low 0.977 | locus YER155C, strain BEM2, active compounds read low 0.989 | locus YER167W, strain BCK2, active compounds read low 0.986 | locus YGL078C, strain dbp3, active compounds read low 0.99 | locus YGL086W, strain mad1, active compounds read low 1 | locus YGL248W, strain PDE1, active compounds read low 0.98 | locus YGR078C, strain PAC10, active compounds read low 0.99 and 1.04 | locus YGR135W, strain pre9, active compounds read low 0.952 | locus YGR252W, strain gcn5, active compounds read low 0.997 | locus YHR030C, strain SLT2, active compounds read low 0.997 and 1 | locus YHR079C, strain IRE1 (second series), active compounds read low 0.995 | locus YHR079C, strain IRE1, active compounds read low 0.968 | locus YHR094C, strain hxt1, active compounds read low 0.976 | locus YHR129C, strain ARP1, active compounds read low 0.999 | locus YHR200W, strain rpn10, active compounds read low 0.999 | locus YIL066C, strain RNR3, active compounds read low 0.992 | locus YIL073C, strain SPO22, active compounds read low 0.912 | locus YIL125W, strain kgd1, active compounds read low 1 | locus YIR030C, strain dcg1, active compounds read low 0.973 | locus YJL095W, strain BCK1, active compounds read low 0.966 and 1.01 | locus YJL134W, strain LCB3, active compounds read low 0.998 | locus YJL168C, strain set2, active compounds read low 0.996 | locus YJL187C, strain SWE1 (second series), active compounds read low 0.977 | locus YJR043C, strain POL32, active compounds read low 1.05 | locus YJR066W, strain TOR1, active compounds read low 0.994 | locus YJR075W, strain HOC1, active compounds read low 1.02 | locus YKL009W, strain mrt4, active compounds read low 0.97 | locus YKL068W, active compounds read low 0.98 | locus YKL085W, strain MDH1 (second series), active compounds read low 0.988 | locus YKL085W, strain MDH1, active compounds read low 0.988 | locus YKR001C, strain vps1, active compounds read low 0.988 | locus YLR039C, strain RIC1, active compounds read low 0.972 | locus YLR058C, strain SHM2, active compounds read low 0.979 | locus YLR102C, strain apc9, active compounds read low 0.987 | locus YLR113W, strain HOG1, active compounds read low 1.06 | locus YLR262C, strain YPT6, active compounds read low 0.963 | locus YLR268W, strain sec22, active compounds read low 0.999 | locus YLR330W, strain CHS5, active compounds read low 0.989 | locus YLR342W, strain FKS1 (second series), active compounds read low 1.02 | locus YLR371W, strain rom2, active compounds read low 0.997 | locus YLR418C, strain cdc73, active compounds read low 0.967 | locus YML016C, strain PPZ1, active compounds read low 0.997 | locus YML032C, strain rad52, active compounds read low 1.01 | locus YML124C, strain tub3, active compounds read low 0.994 | locus YMR078C, strain ctf18, active compounds read low 0.978 | locus YMR223W, strain ubp8, active compounds read low 0.978 | locus YMR263W, strain SAP30, active compounds read low 0.991 | locus YMR307W, strain GAS1, active compounds read low 1.01 and 0.995 and 1.02 | locus YNL067W, strain RPL9B, active compounds read low 0.973 | locus YNL128W, strain TEP1, active compounds read low 1.02 and 0.999 | locus YNL153C, strain GIM3, active compounds read low 0.983 and 1.03 | locus YNL175C, strain NOP13, active compounds read low 0.978 and 1.02 | locus YNL183C, strain NPR1, active compounds read low 1 | locus YNL197C, strain WHI3, active compounds read low 1.01 and 0.977 | locus YNL224C, strain SQS1, active compounds read low 0.978 and 1.01 | locus YNL233W, strain BNI4, active compounds read low 0.972 | locus YNL250W, strain rad50, active compounds read low 1.01 | locus YNL271C, strain bni1, active compounds read low 0.996 | locus YNL298W, strain CLA4, active compounds read low 0.997 | locus YNL307C, strain MCK1, active compounds read low 0.999 | locus YNL322C, strain KRE1, active compounds read low 0.977 and 1.02 | locus YNR052C, strain pop2, active compounds read low 0.997 | locus YOL012C, strain htz1 0.863 | locus YOL147C, strain pex11, active compounds read low 0.984 | locus YOR061W, strain CKA2, active compounds read low 0.998 | locus YOR069W, strain VPS5, active compounds read low 0.996 | locus YOR083W, strain WHI5 (second series), active compounds read low 1 and 0.957 | locus YOR136W, strain idh2, active compounds read low 1.01 | locus YOR144C, strain elg1, active compounds read low 0.996 | locus YOR184W, strain ser1, active compounds read low 0.995 | locus YOR231W, strain MKK1, active compounds read low 1.02 | locus YOR316C, strain cot1, active compounds read low 1 | locus YPL241C, strain CIN2, active compounds read low 0.995 and 1.01 | locus YPL256C, strain CLN2, active compounds read low 0.991 | locus YPR119W, strain clb2, active compounds read low 0.997 | locus YPR141C, strain kar3, active compounds read low 0.962 | locus YPR163C, strain tif3, active compounds read low 0.989 | locus YPR167C, strain met16, active compounds read low 1.01 | strain wtn01, active compounds read low 0.996
